Inhibition data for 93 compounds are collected here from PubChem BioAssay AID2013 (Sanford-Burnham Center for Chemical Genomics, 2009).

The campaign covered roughly 290,000 compounds. About 370 (0.13%) were called active.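 The calls were made as follows: active = spots per cell inhibited over 60%, with over 100 cells counted and total cytoplasm intensity under 500,000; inconclusive = wells with under 100 cells, flagged as likely toxic; inactive = the rest.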 The entries come from a sample that favours actives as a whole. Potency and affinity values are given separately.

This test deals with G-protein coupled receptor 55 (Homo sapiens) (UniProt Q9Y2T6). Kind of test: inhibition of LPI-stimulated GPR55 beta-arrestin translocation – imaging, U2OS, beta-arrestin-GFP, LPI agonist, primary screen (AID 2013).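 Also: U2OS cells stably carrying GPR55 and arrestin-GFP stimulated by 5 µM LPI near EC80; imaged beta-arrestin-GFP aggregate spots per cell after agonist stimulation; plate controls were LPI-stimulated DMSO wells for no effect and DMSO wells without LPI for full effect.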 The conditions noted are these: LPI antagonism, at 10 µM, hits give high values.
G-protein coupled receptor 55 (Homo sapiens), sequence (Q9Y2T6 whole entry, looked up): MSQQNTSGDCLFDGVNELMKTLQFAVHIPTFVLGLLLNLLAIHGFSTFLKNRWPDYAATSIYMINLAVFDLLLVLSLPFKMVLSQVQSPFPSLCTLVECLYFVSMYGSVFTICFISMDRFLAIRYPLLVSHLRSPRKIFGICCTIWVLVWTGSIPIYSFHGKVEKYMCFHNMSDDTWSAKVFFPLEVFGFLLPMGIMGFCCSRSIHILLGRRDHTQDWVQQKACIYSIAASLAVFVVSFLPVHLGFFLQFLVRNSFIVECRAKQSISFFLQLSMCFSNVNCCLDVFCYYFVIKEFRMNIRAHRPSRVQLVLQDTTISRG
As for `CCCCN1C(=O)/C(=C/C=C2\N(C)c3ccccc3C2(C)C)SC1=S`, the inhibition (usually the drop in the measured response relative to a control, in per cent) was 17.2% (inactive).
Next, `O=C(CN(c1ccc(Cl)cc1)S(=O)(=O)c1ccc(Cl)c([N+](=O)[O-])c1)NCCc1ccccc1`: 5.1% (inactive).
Next, `CCn1c(SCC(N)=O)nc2c1c(=O)n(C)c(=O)n2C`: -11% (inactive); `COC(=O)c1[nH]c2ccccc2c1NC(=O)c1ccccc1[N+](=O)[O-]`: 12.4% (inactive).
As for `COc1ccc(C2c3c(-c4ccccc4O)n[nH]c3C(=O)N2Cc2ccco2)cc1OC` (stereo not drawn), the inhibition is -6.4% (inactive).
Consider `Fc1ccc2[nH]c3c(N4CCN(c5ccccc5)CC4)ncnc3c2c1`, for which the inhibition is -5.9% (inactive).
Then `Cc1ccc(-c2csc3ncnc(SCc4ccc(C(=O)O)cc4)c23)cc1`, with 10% (inactive); and `Cc1ccc(NC(=O)c2ccccc2OCC(=O)c2ccccc2)cc1`, with -5.2% (inactive).
As to `COc1ccc(NS(=O)(=O)c2ccc3nc(COc4ccc(C#N)cc4)[nH]c3c2)cc1`, the inhibition was 6% (inactive).
With `CC(C)(C)SCCNC(=O)/C=C/c1ccccc1`, the inhibition is 2.8% (inactive).
Next, `COc1c(F)c(F)c(C(=O)Nc2ccc(NC(=O)c3ccco3)cc2)c(F)c1F`: 9.4% (inactive); `O=C(Nc1ccc(F)cc1F)c1c(C(F)(F)F)ccnc1Oc1cccc(C(F)(F)F)c1`: 6.9% (inactive); `N/C(=N\O)c1ccccc1N1CCCCC1`: -5% (inactive).
Then `COc1ccc(-c2sc(Nc3ccccc3)n[n+]2-c2ccc(F)cc2)c(OC)c1OC`, with 30% (inactive); and `N#Cc1c(N)nc2c(c1-c1cccc(O)c1)CCCCCC2`, with 76% (active); and `COc1cccc(C2CC(c3cccc(NS(C)(=O)=O)c3)=NN2C(=O)c2ccccc2)c1OC` (stereo not drawn), with 10.9% (inactive).
Then `COc1ccc2c(c1)NC(c1cc(Cl)cc(Cl)c1O)c1cccn1-2` (stereo not drawn), with 3.9% (inactive); and `CC(NC(=O)/C(C#N)=C/c1ccc([N+](=O)[O-])o1)c1ccccc1` (stereo not drawn), with 4.1% (inactive).
As for `CCc1ccccc1S(=O)(=O)Cc1ccc(C(=O)N2CCN(c3ccccn3)CC2)o1`, the inhibition was -4.8% (inactive).
For the compound `COc1ccc(C(=O)OCC(=O)NC2CCCC2)c(OC)c1OC`, the inhibition is 3.7% (inactive).
For the compound `CCN(Cc1cn2cccnc2n1)C1CCCCC1`, the inhibition is 87.7% (active).
For the compound `O=C(c1ccccc1)N(Cc1ccccc1)Cc1ccccc1`, the inhibition is 11.6% (inactive).
`COc1ccc(NC(=O)C(Cl)=C(Cl)Cl)cn1`: the inhibition is 6.1% (inactive).
Next, `Nc1nc(C23CC4CC(CC(C4)C2)C3)cs1`: 24.8% (inactive); `O=C(O)/C=C/c1cccnc1`: 10.5% (inactive).
Consider `COc1ccc(CNS(=O)(=O)c2ccc3c(c2)CCN3C(=O)C2CC2)cc1`, for which the inhibition is 5.8% (inactive).
In the case of `CCCCN(CC)C(=O)CSc1nc2c(sc(=S)n2-c2ccc(OCC)cc2)c(=O)[nH]1`, the inhibition is 6.8% (inactive).
Then `Cc1noc(NS(=O)(=O)c2ccc(NC(=O)c3cc(-c4ccccc4Cl)nc4ccccc34)cc2)c1C`, with 14.9% (inactive); and `Cc1ccc(N2CN(CCc3ccccc3)CNC2=S)cc1`, with 5% (inactive); and `CCN(CC)S(=O)(=O)c1ccc(NCC2COc3ccccc3O2)c([N+](=O)[O-])c1` (stereo not drawn), with 8.6% (inactive).
On to `COCCNc1c2c(nc3c(-c4ccccc4)c(C)nn13)CCC2`, for which the inhibition was -0.5% (inactive).
As for `CCOC(=O)c1c(NC(=O)c2ccnn2C)sc(C)c1C`, the inhibition is 1.1% (inactive).
Regarding `C=CCN(C(=O)CNC(=O)c1ccco1)C(C(=O)NC1CCCCC1)c1ccc(OC)cc1` (stereo not drawn), the inhibition was -13.5% (inactive).
For `CCOC(=O)c1c(NC(=O)c2cccnc2)sc(C)c1C`, the inhibition was -12.1% (inactive).
Then `Cc1ccc(NC(=O)C(OC(=O)c2ccccc2Cl)c2ccccc2)cc1Cl` (stereo not drawn), with 13.2% (inactive).
Turning to `COc1ccc(OC)c(/C=C/C(=O)Nc2cccc(S(=O)(=O)N3CCCC3)c2)c1`, the inhibition was -3.3% (inactive).
Then `CCOC(=O)c1[nH]c2ccc(Cl)cc2c1NC(=O)/C=C/c1ccc2c(c1)OCO2`, with -10.3% (inactive); and `CC(O)CNc1cnccn1` (stereo not drawn), with 14.2% (inactive).
Then `CCCCCCSc1nc(O)c(C2OC(=O)c3c2ccc(OC)c3OC)c(=O)n1CC` (stereo not drawn), with 2.6% (inactive).
Then `Cc1cccc(C2(c3cccc(C)c3)OC(=O)c3ccccc32)c1`, with 10.5% (inactive); and `COc1ccc(CCn2c(C)cc(C(=O)COC(=O)c3ccc(NC(=O)CC#N)cc3)c2C)cc1`, with -0.8% (inactive).
As to `COc1ccc2oc(C(=O)OCC(=O)NC(C)c3ccccc3)c(C)c2c1` (stereo not drawn), the inhibition was -1.9% (inactive).
Next, `CC(C)(C)C(=O)COC(=O)c1cc(-c2ccncc2)nc2ccccc12`: 2.9% (inactive); `COc1ccc(NC(=O)CN(C)C(=O)C(C)Sc2ccccc2)cc1` (stereo not drawn): 8.3% (inactive).
On to `c1ccc2c(c1)OCC(c1csc3ncnc(N4CCCCC4)c13)O2` (stereo not drawn), for which the inhibition was 6% (inactive).
`CCC(C)(C)n1nnnc1C(c1cccc(C#N)c1)N1CCN(c2cc(C)ccc2C)CC1` (stereo not drawn): the inhibition is 2.5% (inactive).
`O=C1CC(NC(=O)c2ccc(Cl)cc2)C(=O)N1` (stereo not drawn): the inhibition is 8% (inactive).
Then `O=C(NNC(=S)NCc1ccccc1)c1ccc(Br)o1`, with 13.5% (inactive).
Next, `COc1ccc2oc(=O)c(C(=O)N3CCN(c4ccc(F)cc4)CC3)cc2c1`: 4.2% (inactive); `Cc1ccccc1CC(=O)N1CCN(C(=O)C2CCCO2)CC1` (stereo not drawn): 10.1% (inactive); `O=C(NC12CC3CC(CC(C3)C1)C2)c1ccc(-c2ccc(Br)cc2)o1`: 63.8% (active).
Then `CCCCn1c(CCC(=O)O)nc2c1c(=O)[nH]c(=O)n2CCC`, with -0.5% (inactive); and `COc1ccc(NC(C)=O)cc1NC(=O)CN1CCN(CC(=O)Nc2ccccc2Cl)CC1`, with 21.6% (inactive); and `Cc1ccc(OCCOc2cccc(Br)c2)c([N+](=O)[O-])n1`, with 9.4% (inactive).
Consider `CNc1oc(C)nc1S(=O)(=O)c1ccccc1`, for which the inhibition is -6.5% (inactive).
Consider `COc1ccccc1NC(=S)NC(NC(=O)c1ccco1)C(Cl)(Cl)Cl` (stereo not drawn), for which the inhibition is 3.2% (inactive).
Then `CN(Cc1ccccc1)C(=O)CCC1CCN(C(=O)CC2=CCCCC2)CC1`, with 0.7% (inactive); and `O=c1[nH]c2ccccc2nc1-c1c[nH]c2ccccc12`, with 12.2% (inactive); and `COc1ccc(C2CC(c3ccc(F)cc3)=NN2c2ccccc2)cc1OC` (stereo not drawn), with 1.5% (inactive).
Then `O=C(NCCNC(=O)c1cc(Cl)ccc1Cl)c1ccccn1`, with 3.4% (inactive); and `COc1ccc(C2c3ccc(O)cc3Oc3ncn(CCCO)c(=N)c32)cc1` (stereo not drawn), with 22% (inactive); and `CCN(CC)c1ncnc2scc(C3COc4ccccc4O3)c12` (stereo not drawn), with 31% (inactive).
Turning to `CCOC(=O)c1c(CSc2nc(C)cc(C)c2C#N)n(C)c2cc(Br)c(OC(C)=O)cc12`, the inhibition is 1.8% (inactive).
Then `COc1ccccc1/C=C(/C#N)C(=O)O`, with 7% (inactive); and `Cc1cc(C)c(C)c(Oc2ncnc(N)c2[N+](=O)[O-])c1`, with 0.6% (inactive).
With `N=c1n(CC(=O)c2ccc([N+](=O)[O-])cc2)c2ccccc2n1Cc1ccc(Cl)cc1`, the inhibition is 65.4% (active).
`C/C=C(\C)C(=O)N1CC2(CC(c3cccc(NC(=O)COc4ccc(Cl)cc4)c3)=NO2)C[C@@H]1C(N)=O` (stereo partly drawn): the inhibition was -0.1% (inactive).
`O=S(=O)(NC1CCCCC1Oc1ccccc1)c1ccc(Cl)cc1` (stereo not drawn): the inhibition was 12.4% (inactive).
Next, `CC(NC(=O)Cn1nnc(-c2ccncc2)n1)c1ccccc1` (stereo not drawn): -4.9% (inactive); `CN1C(=O)[C@H]2[C@@H](/C=C/c3ccccc3)N3C(=O)CN(CC4CC4)C(=O)[C@@]3(C)[C@H]2C1=O`: 7.6% (inactive); `CN(C)S(=O)(=O)c1ccc(N)c([N+](=O)[O-])c1`: 16.6% (inactive).
On to `CCC(=O)N1CCc2cc(Br)cc(S(=O)(=O)NCCN3CCCCC3C)c21` (stereo not drawn), for which the inhibition was 77.2% (active).
Then `O=C(O)CSc1ncnc2scc(-c3ccccc3)c12`, with 3.8% (inactive); and `CCOc1ccc(CN2CCN(CC(O)Cn3c4ccccc4c4ccccc43)CC2)cc1` (stereo not drawn), with 79.4% (active).
`O=C1N=C(N2CCOCC2)S/C1=C\c1ccc(-c2ccccc2Cl)o1`: the inhibition was -0.9% (inactive).
Then `CCCCNS(=O)(=O)c1cccc(S(=O)(=O)N2CCCC2)c1`, with 11.2% (inactive).
Consider `COC(=O)C1=C(C)N(Cc2ccccc2)C(=O)N[C@H]1c1ccccc1`, for which the inhibition is 58% (inactive).
Next, `CCCCn1c(N)c(-c2nc3ccccc3o2)c2c([N+](=O)[O-])nn(CC)c(=O)c21`: 4.8% (inactive).
In the case of `O=C1CC(SC(=Nc2ccccc2)Nc2ccccc2)C(=O)N1c1ccc(Cl)c(Cl)c1` (stereo not drawn), the inhibition is 72.2% (active).
Next, `COC(=O)c1c(NC(NC(=O)CC(C)C)C(Cl)(Cl)Cl)sc2c1CCC2` (stereo not drawn): 60% (inactive).
With `CCC(=O)N1CCc2cc(Br)cc(S(=O)(=O)NCCN3CCCCC3CC)c21` (stereo not drawn), the inhibition is 5.4% (inactive).
Then `CCOC(=O)c1cc(C#N)c(SC)nc1-c1ccccc1`, with 18% (inactive); and `O=C(CCc1ccccc1Cl)NC1CCCN(c2ccc(C(F)(F)F)cn2)C1` (stereo not drawn), with 5% (inactive); and `CN(CC(=O)Nc1ccccc1Oc1ccccc1)Cc1ccccc1F`, with 80.5% (active).
Then `CCC(=O)NC(Nc1sc2c(c1C(=O)OC)CCC2)C(Cl)(Cl)Cl` (stereo not drawn), with -15.1% (inactive); and `N=c1n(CC(=O)c2cccc([N+](=O)[O-])c2)c2ccccc2n1Cc1ccccc1`, with 28.3% (inactive); and `CC(C)c1nnc(NC(=O)CCC(=O)NCc2ccccc2Cl)s1`, with 13% (inactive).
Consider `O=c1[nH]c(Cc2ccccc2)nc2scc(-c3ccccc3)c12`, for which the inhibition was -0.4% (inactive).
Then `O=C(NC12CC3CC(CC(C3)C1)C2)c1ccc(-c2cccc(Cl)c2)o1`, with 2.9% (inactive); and `NS(=O)(=O)c1ccc(NC(=O)C(Sc2ccccc2)c2ccccc2)cc1` (stereo not drawn), with 12.2% (inactive); and `CC(=O)C1=C(C)NC(SCC(=O)c2ccc(F)cc2)=C(C#N)C1c1ccco1` (stereo not drawn), with 16.8% (inactive).
For `O=C(Nc1ccc(F)cc1)c1ccccc1Oc1ccc(C(F)(F)F)cc1[N+](=O)[O-]`, the inhibition is 24.3% (inactive).
Turning to `COc1ccc(NC(=O)N2CCN(c3cccc(C(F)(F)F)c3)CC2)cc1`, the inhibition was 12.5% (inactive).
